Results on 47 sequences are retold here after article PMC7819943, “Rice protein-binding microarrays: a tool to detect cis-acting elements near promoter regions in rice”.

In all, about 39,000 sequences were measured (“fluorescence intensity (a.u.)”: median about 4,300, highest 2% from about 39,000 on). The entries come from a sample that favours the highest values as a whole.

For this assay, the target named is T1, OsSMF1 (Oryza sativa, UniProt Q6ZLB0 1-436).
T1 sequence: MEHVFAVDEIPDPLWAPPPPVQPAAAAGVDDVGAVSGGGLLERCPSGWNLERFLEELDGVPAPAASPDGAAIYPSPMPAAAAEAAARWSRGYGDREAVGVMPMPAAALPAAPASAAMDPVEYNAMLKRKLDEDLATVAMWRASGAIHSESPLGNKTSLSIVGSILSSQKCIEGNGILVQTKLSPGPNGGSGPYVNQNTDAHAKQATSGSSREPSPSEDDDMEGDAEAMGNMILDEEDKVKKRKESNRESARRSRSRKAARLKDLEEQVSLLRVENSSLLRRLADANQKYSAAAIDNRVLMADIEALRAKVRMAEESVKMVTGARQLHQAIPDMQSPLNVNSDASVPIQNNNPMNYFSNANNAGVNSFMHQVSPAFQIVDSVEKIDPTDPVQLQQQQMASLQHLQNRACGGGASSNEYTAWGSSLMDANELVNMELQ
Nature of the assay: protein-binding microarray (RPBM); PBS, 2% BSA, 51.3 ng/ul salmon testes DNA, 50 uM zinc acetate, 200 nM TF, 25 C, 1 h; high values mean tight binding. As to conditions: protein: recombinant; tags: N-terminal polyhistidine and DsRed monomer fusion (pET32a); chain copies: 2; label: CyDye5-dUTP incorporated in the synthesized complementary strand; 3' TTTTT single-stranded linker to array surface; dsDNA, one strand shown. The method, boiled down:
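Binding signal here means per-feature fluorescence intensity in arbitrary units. The values were read on an Axon 4000B scanner after a custom Agilent array, double-stranded by primer extension with Cy5-dUTP, was incubated with 200 nM protein at 25 °C for 1 h in PBS with 2% BSA, salmon testes DNA and 50 µM zinc acetate, then washed. The proteins were transcription factors with an N-terminal polyhistidine tag and DsRed, expressed in E. coli BL21-CodonPlus and purified on Ni–NTA.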
On to “TTATTAGCAACCACCGTCACATATAAATTAATATGTGCCGCGGAGTCACCTAGTGCAG”, for which the binding signal is 3710 fluorescence intensity (a.u.).
For “CGGGAGAGAGGATCGGGAGAGATAGGGTTAGGGTTAGGGTCGGAGTCACCTAGTGCAG”, the binding signal was 3320 fluorescence intensity (a.u.).
Consider “GTCCGTCGCGCGTCACCGCGTGCCTCGCCACGCCCACGCCCGGAGTCACCTAGTGCAG”, for which the binding signal is 5090 fluorescence intensity (a.u.).
To “AACCTGCTGTCCACTACAACGTCACATTTCAACAAATCCACGGAGTCACCTAGTGCAG” belongs 34200 fluorescence intensity (a.u.); to “TATATTTCATTAATATAAATAAAATTAAAATGTTACTTAACGGAGTCACCTAGTGCAG”, 25600 fluorescence intensity (a.u.); to “TCCTCCTCTCCTCCACACATCCAGGCAGGCAACACAAGAACGGAGTCACCTAGTGCAG”, 41800 fluorescence intensity (a.u.).
Turning to “GGCGCTGATGTCATGCTGACGTCAGTGCCTGATTTTGCTCCGGAGTCACCTAGTGCAG”, the binding signal was 56100 fluorescence intensity (a.u.).
To “CTGCAGCAAACGACCAGCCATGTCACAGGTTGTGAAGGTCCGGAGTCACCTAGTGCAG” belongs 4600 fluorescence intensity (a.u.); to “ATATAGATCATCATCAAGACTACGTATTATTCACTATTCACGGAGTCACCTAGTGCAG”, 3160 fluorescence intensity (a.u.).
In the case of “GCACAGGCTTGACACCAGTCGAGCCGAGCCGAAACCCCGTCGGAGTCACCTAGTGCAG” it was 3270 fluorescence intensity (a.u.); in that of “GTGAGACTGGCGAGGCCCTTCTTGCGTGGCGCTGCAAGCTCGGAGTCACCTAGTGCAG”, 7600 fluorescence intensity (a.u.).
In the case of “CAGCCATCCATCCCACCCACACGTCACCACCCGCGCATCCCGGAGTCACCTAGTGCAG” it was 20500 fluorescence intensity (a.u.); in that of “CATATTATAAAATGTTGTGCTAATTATTATCGGTGTATATCGGAGTCACCTAGTGCAG”, 22300 fluorescence intensity (a.u.).
Consider “GGCAACAACGGCCTCCACCGCCATCACTCCGGCACCCTCACGGAGTCACCTAGTGCAG”, for which the binding signal is 52200 fluorescence intensity (a.u.).
With “GTCACATCATCATGCATTAATAAAATGCCACGTCATCATCCGGAGTCACCTAGTGCAG”, the binding signal is 50000 fluorescence intensity (a.u.).
Consider “ATGTGACTGAAAAGTTGTGTGTGTATGACAGGTTGATGTGCGGAGTCACCTAGTGCAG”, for which the binding signal is 3800 fluorescence intensity (a.u.).
With “TGAACCGGCCGGTTTTCATGTGAACCGTGAACCGTAATAACGGAGTCACCTAGTGCAG”, the binding signal was 3240 fluorescence intensity (a.u.).
In the case of “GCGGTCGGGCCGGCCCAGGAAATACCAGGCGACGTGGCGGCGGAGTCACCTAGTGCAG” it was 8410 fluorescence intensity (a.u.); in that of “GAGAGAAGATAGTAGTGGTAGTAGTAGCTGAGCTGTGTCACGGAGTCACCTAGTGCAG”, 3360 fluorescence intensity (a.u.); in that of “CGCGCTGTCTGCACCGCCGCCGCCGCCGCCGGCGGAACCCCGGAGTCACCTAGTGCAG”, 25200 fluorescence intensity (a.u.).
Take “TAGCGCGGCTGCACAGTACAGTCCGACGTCACAGCTCACTCGGAGTCACCTAGTGCAG”: the binding signal was 49200 fluorescence intensity (a.u.).
To “CAAAAGGACCATGGTGTGTGGATGACATGACTAGTGAGGCCGGAGTCACCTAGTGCAG” belongs 4650 fluorescence intensity (a.u.).
On to “ATCATAGTATGCCGTACGGCCTGGACCTTCTGTCACGTGGCGGAGTCACCTAGTGCAG”, for which the binding signal was 5660 fluorescence intensity (a.u.).
In the case of “CTCGACATTGCTGGCAATGCCTGGGAGATTGCTTGCCATGCGGAGTCACCTAGTGCAG” it was 3180 fluorescence intensity (a.u.); in that of “ATAACGGTGCTAATCTACTGGTGACTGTGCCTGGTGGTGGCGGAGTCACCTAGTGCAG”, 4380 fluorescence intensity (a.u.).
In the case of “ATTAGTTTTATTAAATCTTACATTGAATATATTTTGATAACGGAGTCACCTAGTGCAG” it was 3390 fluorescence intensity (a.u.).
In the case of “AACTCCGAGCGTTGCTATGGGAGTTCCGTAAAATAGTAATCGGAGTCACCTAGTGCAG” it was 39300 fluorescence intensity (a.u.).
As for “AACCGGGACTAAAGATCGTACCTTTAGTTACGATCTTTAGCGGAGTCACCTAGTGCAG”, the binding signal was 28500 fluorescence intensity (a.u.).
In the case of “AATCAACAAATAACTAATATTCTTACATCAGCTACTATAACGGAGTCACCTAGTGCAG” it was 28600 fluorescence intensity (a.u.); in that of “GCAACAGTGTTATGCAACAGTGTCATTCAGTCTCTACACACGGAGTCACCTAGTGCAG”, 32000 fluorescence intensity (a.u.).
To “TGGCTATACTATTGAACTTGCTCTCGTGGGACCCACATACCGGAGTCACCTAGTGCAG” belongs 3680 fluorescence intensity (a.u.); to “CGCCTTATCCTCCCGCCTTTTCACGTCCCGCCACGCCGACCGGAGTCACCTAGTGCAG”, 4060 fluorescence intensity (a.u.).
As to “ATTTTATTATTCTTGCAGATCAAATTGCCACGTAAGCGTCCGGAGTCACCTAGTGCAG”, the binding signal is 47800 fluorescence intensity (a.u.).
Turning to “AAGAAAATCTCCTGTCTCAGTCTCCTCCGCTCCTTGCGCCCGGAGTCACCTAGTGCAG”, the binding signal is 54400 fluorescence intensity (a.u.).
To “ACTAATTGTGGCCATGTTCATCGTGCAGTTCCTTGGATCTCGGAGTCACCTAGTGCAG” belongs 17300 fluorescence intensity (a.u.).
For “TATGGGGCCGTGATATTCAATGTGATGTGCATACAGCATGCGGAGTCACCTAGTGCAG”, the binding signal was 3720 fluorescence intensity (a.u.).
For “ATGATGATGATCCTGATCCTGATCTTCCTCCTCGATCGACCGGAGTCACCTAGTGCAG”, the binding signal is 42700 fluorescence intensity (a.u.).
To “GCTAATTTGACTCGGTTTTCATCTGACGTGGCATTGACGTCGGAGTCACCTAGTGCAG” belongs 41400 fluorescence intensity (a.u.).
In the case of “CTCCTTGGCCCGTTTGGTCTCTGTGTGGGTTGGTAAAGACCGGAGTCACCTAGTGCAG” it was 3330 fluorescence intensity (a.u.).
As for “CAATTATCCGCAACGTATGGCTAGCTCAACCCTACTGTAACGGAGTCACCTAGTGCAG”, the binding signal was 3270 fluorescence intensity (a.u.).
To “CAGGGCAGCGGCAGGTGGGGAGGAGGCCGGCGGGTCGGCGCGGAGTCACCTAGTGCAG” belongs 3470 fluorescence intensity (a.u.); to “GGCTATTGGGAGCCACGTCAGCCGGTGGCCTCCGCCATCGCGGAGTCACCTAGTGCAG”, 22600 fluorescence intensity (a.u.); to “GAGAATTCTCCACGAAAAGAGGAGAACGAACCACATCAAACGGAGTCACCTAGTGCAG”, 3380 fluorescence intensity (a.u.).
To “GTTAGTGCCACGTGGCGCCTTCCCATTCGACCGCCGCCCGCGGAGTCACCTAGTGCAG” belongs 42100 fluorescence intensity (a.u.).
To “GGTTGAGTGACGCGCTATTTCTGGTATTGCGTATGAAGGGCGGAGTCACCTAGTGCAG” belongs 3520 fluorescence intensity (a.u.).
As for “CACGATCCATCATATCGCTTGAGCTAGCCACAACACACAACGGAGTCACCTAGTGCAG”, the binding signal was 22100 fluorescence intensity (a.u.).
To “GGTGCAGTTCATCATATGTGTTAGACTAATTGAGTAATTGCGGAGTCACCTAGTGCAG” belongs 36500 fluorescence intensity (a.u.).
